Sampled rows, rich in hits. Any-hit rate of the full collection: about 5.9%.
TrxR1 inh – qHTS Assay for Inhibitors of Mammalian Selenoprotein Thioredoxin Reductase 1 (TrxR1): qHTS. recombinant rTrxR1, NADPH fluorescence consumption, selenite substrate. Potency, µM (top dose mostly 114 µM), for inactives: at the highest dose activity change, negative = inhibition, most hits filed as inhibitors. 1% of 390,000 active; further: potency means the concentration at half of the fitted maximal effect; nearly all actives have a fitted effect of over 65% in size
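Rat TrxR1 (90 nM in the dispensed reagent) was pre-reduced with 400 uM NADPH for 5 min at room temperature, then incubated with compound for 15 min. After 400 uM selenite was added, NADPH fluorescence (Ex 340/Em 450 nm) was followed for 8 min.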
Gal4-VP16 FLuc – VP16 counterscreen qHTS for inhibitors of ROR gamma transcriptional activity | Drosophila S2 Gal4-VP16 UAS-luciferase, luminescence, 20 h | Potency, µM (series often up to 53.6 µM), for inactives: top-dose activity, negative = inhibition, hits mostly inhibitors | 3.5% of 310,000 active | AID 2546, 2010;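 further: Gal4-VP16 expression switched on by copper sulfate through the metallothionein promoter; potency means the concentration at half of the fitted maximal effect; nearly all actives have a fitted effect of over 50% in size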
TrxR1 substrate – qHTS Assay for Substrates of Mammalian Selenoprotein Thioredoxin Reductase 1 (TrxR1): qHTS; Thioredoxin reductase 1, cytoplasmic (Rattus norvegicus), O89049; purified TrxR1 substrate turnover, NADPH consumption readout; Potency, µM (top dose mostly 114 µM), inactives show at the highest dose activity change, negative = substrate turnover; 0.01% of 390,000 active; further: potency means the concentration at half of the fitted maximal effect; nearly all actives have a fitted effect of over 50% in size
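Rat TrxR1, dispensed at 90 nM, was prereduced with 400 uM NADPH (final) for 5 min at ~22 deg C, then incubated with compound 15 min before 400 uM selenite. A first-read NADPH fluorescence drop versus no-compound background flagged substrates.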
RORgamma inh – qHTS for inhibitors of ROR gamma transcriptional activity | Nuclear receptor ROR-gamma (Mus musculus), P51450 | Drosophila S2 Gal4-RORgamma UAS-luciferase reporter, 20 h | Potency, µM (titrated, usually from 53.6 µM), for inactives: at the highest dose activity change, negative = inhibition, most hits filed as inhibitors | 5.4% of 310,000 active | AID 2551, 2010; further: potency means the concentration at half of the fitted maximal effect; nearly all actives have a fitted effect of over 60% in size
Target sequence (P51450 whole entry, looked up, the tested form may be a part): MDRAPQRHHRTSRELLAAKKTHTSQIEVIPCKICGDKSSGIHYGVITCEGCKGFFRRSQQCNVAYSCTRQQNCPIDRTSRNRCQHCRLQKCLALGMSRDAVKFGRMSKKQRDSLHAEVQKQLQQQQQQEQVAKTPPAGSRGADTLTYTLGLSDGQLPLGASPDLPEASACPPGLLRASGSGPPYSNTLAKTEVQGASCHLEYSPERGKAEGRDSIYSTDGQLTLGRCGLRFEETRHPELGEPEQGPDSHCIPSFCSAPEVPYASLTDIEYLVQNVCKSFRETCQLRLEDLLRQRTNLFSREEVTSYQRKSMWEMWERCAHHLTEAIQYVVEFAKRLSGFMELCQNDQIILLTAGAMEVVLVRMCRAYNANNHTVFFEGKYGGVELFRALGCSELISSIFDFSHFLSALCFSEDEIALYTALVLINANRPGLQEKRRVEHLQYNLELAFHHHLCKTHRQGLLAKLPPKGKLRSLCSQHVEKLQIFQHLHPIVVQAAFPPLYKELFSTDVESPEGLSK
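ROR gamma transcriptional activity was tracked as Gal4-UAS luciferase output in stably transfected Drosophila Schneider cells, with compound added 1 hr before 700 uM copper sulfate induction and a 20 hr ambient-temperature incubation.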
FBPA coupling cs – qHTS Assay for Inhibitors of Fructose-1,6-bisphosphate Aldolase from Giardia Lamblia: Coupling assay counterscreen | AID 2472, 2010 | activity change, negative = inhibition, % at 58.2 µM, hits read low | 0.67% of 290,000 active | coupling enzyme system counterscreen, AmpLite Red fluorescence; in the data active means activity change below about -30%
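Activity here indicates interference with the coupling reaction, not aldolase inhibition. Compounds at 57.5 uM final met coupling enzymes for 10 min at RT; substrate and AmpLite Red detection followed, with a 525/598 nm fluorescence read after 20 min.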
GALK inh – qHTS Assay for Inhibitors of Human Galactokinase (GALK) | P51570 | Purified GALK, Kinase-Glo residual ATP luminescence | Potency, µM (titrated, usually from 57.5 µM), inactives show top-dose activity change, negative = inhibition, most hits filed as inhibitors | 0.007% of 270,000 active | AID 1868, 2009; further: potency means the concentration at half of the fitted maximal effect
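Human GALK (5 nM) with 35 uM ATP and 100 uM galactose in 20 mM HEPES pH 8.0, 5 mM MgCl2, 60 mM NaCl, 1 mM DTT, 0.01% BSA. After 1 h at room temperature, leftover ATP was read by Kinase-Glo Plus luminescence.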
An asterisk follows results filed as active; [ ] = dose if it differs, or a comment. Unless noted, the call rests on the fitted dose curve; in most records, active means well fitted curve in the direction sought with a large enough effect; inconclusive means small, poorly fitted or top-dose-only effect, or another doubt; inactive means no such curve, though single readings can be large; an effect the other way counts as inactive or inconclusive. On the % scale 0 is the no-effect control and ±100 the full control effect.

Screening Cc1sc2ncnc(Nc3ccccc3)c2c1C returned TrxR1 inh -2%, Gal4-VP16 FLuc 7%, TrxR1 substrate -6%, RORgamma inh 0%, FBPA coupling cs 0 and GALK inh 0%.
For COc1ccc(-c2csc(N3N=C(C)C(C)C3=O)n2)cc1 (configuration not stated) the results were TrxR1 inh 6%[57.1 µM], Gal4-VP16 FLuc inconclusive, TrxR1 substrate 3%[57.1 µM], RORgamma inh 8.9µM*, FBPA coupling cs 0 and GALK inh 0%.
Cc1c(OCC(=O)N2CCC(C(=O)O)CC2)ccc2c3c(c(=O)oc12)CCC3 was read as TrxR1 inh 14µM*, Gal4-VP16 FLuc -10%, TrxR1 substrate 95%, RORgamma inh -12% and FBPA coupling cs 5.
Screening Cc1ccc2c(c1)Cc1nc3ccccc3nc1-2 returned TrxR1 inh -20%, Gal4-VP16 FLuc 14µM*, TrxR1 substrate 60%, RORgamma inh 10µM*, FBPA coupling cs -8 and GALK inh 13%.
Screening COc1ccc(-c2nc3c(c(=O)n(C)c(=O)n3C)n2CC2CC(c3ccccc3)=NO2)cc1OC (configuration not stated) returned TrxR1 inh 21% and TrxR1 substrate 25%.
Screening Cc1cc2ccccn2c1C(=O)c1ccc([N+](=O)[O-])cc1[N+](=O)[O-] returned TrxR1 inh 3.2µM*, Gal4-VP16 FLuc 2%, TrxR1 substrate -1%[57.1 µM], RORgamma inh -16%, FBPA coupling cs -3 and GALK inh 7%.
For COc1ccc(/C=N/NC(=O)CC(=O)NCc2cccnc2)c(OC)c1 the results were TrxR1 inh -3%[57.1 µM], Gal4-VP16 FLuc -2%, TrxR1 substrate 2%[57.1 µM], RORgamma inh 26%, FBPA coupling cs 1 and GALK inh -1%.
CN1C/C(=C/c2ccc(B(O)O)cc2)C(=O)/C(=C/c2ccc(B(O)O)cc2)C1 was read as Gal4-VP16 FLuc 4.5µM*, RORgamma inh 2µM* and FBPA coupling cs -1.
CCC(C)(C)C1CCC(=NNC(=S)Nc2cccnc2)CC1 (configuration not stated) was read as TrxR1 inh 11%[11.4 µM], Gal4-VP16 FLuc 16%, TrxR1 substrate -10%[57.1 µM], RORgamma inh inconclusive, FBPA coupling cs 5 and GALK inh 1%.
For Cn1c(CSCc2ccc(Cl)c(Cl)c2)n[nH]c1=S the results were TrxR1 inh -13%[57.1 µM], Gal4-VP16 FLuc 4µM*, TrxR1 substrate 5%[57.1 µM], RORgamma inh 5.6µM*, FBPA coupling cs -3 and GALK inh 0%.
`Cc1ccc(Nc2nc(Nc3ccc(C)cc3)nc(SC3=NCCS3)n2)cc1` gave TrxR1 inh 10%[57.1 µM], Gal4-VP16 FLuc 5.6µM*, TrxR1 substrate 2%[57.1 µM], RORgamma inh 2.5µM*, FBPA coupling cs -3 and GALK inh 1%.
`C=CCc1cccc(/C=N/NC(=O)CNc2ccccc2)c1O` gave TrxR1 inh -5%, Gal4-VP16 FLuc inconclusive, TrxR1 substrate -6%, RORgamma inh 1.6µM*, FBPA coupling cs -1 and GALK inh -3%.
`COc1ccc(Oc2nc(-c3ccncc3)nc3ccccc23)cc1` gave TrxR1 inh -7%[57.1 µM], Gal4-VP16 FLuc 3%, TrxR1 substrate -5%[57.1 µM], RORgamma inh -33%, FBPA coupling cs -2 and GALK inh 2%.
Screening S=C(Nc1cccc2ccccc12)NC1CCCCC1 returned TrxR1 inh -15%[57.1 µM], Gal4-VP16 FLuc 10µM*, TrxR1 substrate -11%[57.1 µM], RORgamma inh 2µM*, FBPA coupling cs -22 and GALK inh 16%.
`O=c1[nH]cnc2scc(-c3ccccc3)c12` gave TrxR1 inh -4%, Gal4-VP16 FLuc 6%, TrxR1 substrate -4%, RORgamma inh 28%, FBPA coupling cs 0 and GALK inh 0%.
`Cc1cc(C)cc(OCCCn2ccnc2)c1` gave TrxR1 inh 16%, TrxR1 substrate -2%, FBPA coupling cs -2 and GALK inh 3%.
Screening CC(Oc1ccc(Br)cc1)C(=O)Nc1nnc(C2CC2)s1 (configuration not stated) returned TrxR1 inh 2% and TrxR1 substrate -6%.
Screening Cc1nc2ccccn2c1C(=O)N/N=C/c1cc(C)n(-c2ccc(Cl)cc2)c1C returned TrxR1 inh -4%, Gal4-VP16 FLuc 13µM*, TrxR1 substrate 2%, RORgamma inh 20µM*, FBPA coupling cs 2 and GALK inh -5%.
CC(C)CNC(=S)N1CCN(C(c2ccccc2)c2ccccc2)CC1 was read as TrxR1 inh 14%, Gal4-VP16 FLuc inconclusive, TrxR1 substrate -1%, RORgamma inh 13µM*, FBPA coupling cs -1 and GALK inh 0%.
Cc1noc(NS(=O)(=O)c2ccc(N/C=C/C(=O)c3ccc(F)cc3)cc2)c1C was read as TrxR1 inh -12%, Gal4-VP16 FLuc -3%, TrxR1 substrate -14%, RORgamma inh 8%, FBPA coupling cs 3 and GALK inh -1%.
Screening O=C(NC(NCc1ccccn1)(C(F)(F)F)C(F)(F)F)c1ccco1 returned TrxR1 inh -7%, Gal4-VP16 FLuc -15%, TrxR1 substrate 1%, RORgamma inh 10µM*, FBPA coupling cs -2 and GALK inh 1%.
`O=C(NCc1ccco1)/C(=C/c1ccc(C(F)(F)F)cc1)c1nc2ccccc2[nH]1` gave TrxR1 inh inconclusive, Gal4-VP16 FLuc -6%, TrxR1 substrate 3%, RORgamma inh -3%, FBPA coupling cs -4 and GALK inh 0%.

Screening data: PubChem, National Center for Advancing Translational Sciences (NCATS)
